# Rows were chosen to be rich in hits. Some 2.6% of all compounds tested hit in one or more screens of this group.
# B2AR arrestin ag: beta-arrestin recruitment by human beta2-adrenergic receptor ligands; 44,000 tested, under 10 active; HTLA Tango cells, beta-arrestin recruitment, luciferase luminescence, 18 h; Potency, µM (doses to about 46.1 µM), actives largely listed as activators;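 also: potency is read from the fitted curve at half-maximal effect; 0% = DMSO and full agonism = EC100 isoproterenol or metaproterenol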
#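 Tango cells (recombinant beta2-AR, beta-arrestin, tTA-driven luciferase), 1500/well in DMEM 1% FBS, treated 18 h at 37 °C with compounds up to 46 µM; luciferin mix added, luminescence read after 15 min; %activity curves fitted and curve-classed.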
# TSG101-PTAP inh: blocks PTAP binding to human TSG101, validation. 44,000 tested, under 10 active. Fluorescence polarization, FITC-PTAP peptide/Tsg101, 20 min. AID 1347069. Potency, µM (series often up to 115 µM), most hits filed as inhibitors; also: potency is read from the fitted curve at half-maximal effect; 0% is about no effect
#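 Steps: Tsg101 binding domain (10 uM final) in HEPES pH 7.5/NaCl/Tween 20/EDTA/TCEP; add compound; add FITC-PTAP peptide (50 nM final); incubate 20 min r.t.; read polarization.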
# GALK inh: inhibits human galactokinase; P51570; recombinant GALK, Kinase-Glo ATP luminescence, 1 h; Potency, µM (series often up to 57.5 µM), without a hit: at the highest dose activity, negative = inhibition, hits mostly inhibitors; 44,000 tested, under 10 active; AID 1347072;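 also: plate controls were full GALK reaction for no effect and reaction lacking GALK for full effect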
#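 Luminescent ATP-depletion readout (Kinase-Glo Plus, 10 min) after 1 h RT reaction of 5 nM GALK, 35 uM ATP, 100 uM galactose, pH 8.0 HEPES buffer. Decreased kinase activity scored as inhibition.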
# GPR32 ag: activates human resolvin D1 receptor GPR32; O75388; CHO-K1 GPR32 beta-arrestin PathHunter luminescence, 90 min; zero percent set by DMSO-only wells; activation, % at 76.9 µM; hit rate 2.5% among 48,000; AID 1346428;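 active = activation of at least 60% and not above a set upper limit, about 1 call in 100 departs from these limits; inconclusive = activation of 40% to 60%, or above that upper limit; inactive = activation under 40%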; also: 0% is about no effect
#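 Cells are plated overnight, treated with compounds in DMSO for 90 minutes at 37 °C, and developed with PathHunter detection reagent for 1 hour before luminescence is read; signal reflects beta-arrestin binding to GPR32 in engineered CHO-K1 cells.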
# GALC G270D act: galactocerebrosidase G270D activity enhancement, cell-based. Potency, µM (top dose mostly 57.5 µM), most hits filed as activators. 145M-Twi-hGALC-G270D cells (Twitcher mouse brain line with human GALC G270D), HMU-beta-Gal fluorescence, 48 h. AID 1159614. P54803. hit rate 0.1% among 45,000; also: potency is read from the fitted curve at half-maximal effect; 0% is about no effect; nearly all actives have a fitted effect of over 65% in size
# Target sequence (P54803 whole entry G286D): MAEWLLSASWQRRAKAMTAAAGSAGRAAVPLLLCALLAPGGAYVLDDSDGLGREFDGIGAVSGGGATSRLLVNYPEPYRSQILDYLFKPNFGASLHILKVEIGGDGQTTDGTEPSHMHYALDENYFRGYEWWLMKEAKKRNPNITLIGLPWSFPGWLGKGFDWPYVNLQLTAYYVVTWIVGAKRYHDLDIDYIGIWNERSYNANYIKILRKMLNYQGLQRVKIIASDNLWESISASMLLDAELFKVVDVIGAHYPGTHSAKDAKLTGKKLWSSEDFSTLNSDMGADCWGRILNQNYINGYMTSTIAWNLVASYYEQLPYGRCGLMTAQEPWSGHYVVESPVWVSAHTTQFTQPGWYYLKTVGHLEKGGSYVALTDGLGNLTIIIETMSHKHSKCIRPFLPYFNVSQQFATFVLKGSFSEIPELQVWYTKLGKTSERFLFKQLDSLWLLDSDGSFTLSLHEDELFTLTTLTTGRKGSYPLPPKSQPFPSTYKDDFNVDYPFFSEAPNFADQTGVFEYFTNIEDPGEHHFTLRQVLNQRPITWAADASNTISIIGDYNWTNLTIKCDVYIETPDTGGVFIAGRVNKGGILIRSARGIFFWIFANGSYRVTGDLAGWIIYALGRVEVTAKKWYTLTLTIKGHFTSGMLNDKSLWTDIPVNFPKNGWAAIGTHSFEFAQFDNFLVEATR
#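 Fluorogenic HMU-b-Gal hydrolysis (0.1 mM final, pH 5.2 citrate-phosphate with 1 mg/mL sodium taurocholate; carbonate stop buffer) measures mutant GALC activity after compound treatment of live 145M-Twi Twitcher brain cells stably carrying human GALC-G270D, with wild-type GALC line alongside; activation sought.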
# * hit, by the source's call; i = inactive; ? = inconclusive; . = not tested or not shown; ! = not active in a repeat. Unless noted, calls follow the shape of the dose curve; as a rule, active = well fitted curve in the direction sought with a large enough effect; inconclusive = small, poorly fitted or top-dose-only effect, or another doubt; inactive = no such curve, though single readings can be large; an effect the other way counts as inactive or inconclusive.
SMILES,B2AR arrestin ag,TSG101-PTAP inh,GALK inh,GPR32 ag,GALC G270D act
CSc1cccc(NC(=O)C2CCN(S(=O)(=O)c3ccc4c(c3)CCCN4C(=O)C3CCC3)CC2)c1,i,i,-0.5%,-15.2,i
Cc1ccc(C(=O)NCC(c2cccs2)S(=O)(=O)c2cccs2)cc1 (stereo unspecified),i,i,-1.3%,74.2*,i
CCn1c(=N)c(C(=O)NC2CCCCC2)cc2c(=O)n3cccc(C)c3nc21,i,i,-0.2%,-1.6,28.2µM*
COc1ccc(S(=O)(=O)N(CC(=O)NCc2ccccc2)c2ccc(C)cc2)cc1OC,i,i,-17.6%,31.2,i
CN(C)CCOC1=Cc2ccccc2Sc2ccc(Cl)cc21,.,.,.,7.5,i
CC1=C(C(=O)OC2CCCC2)C(c2ccccc2C(F)(F)F)CC(=O)N1 (stereo unspecified),i,i,0.0%,95.9*,i
CCOc1ccc(CCNC(=O)C2CCC(CNS(=O)(=O)c3ccc(Cl)cc3)CC2)cc1OCC (stereo unspecified),i,i,-1.2%,44.9,i
CC(C)c1ccc(NC(=O)[C@H]2O[C@@H]3OC(C)(C)O[C@@H]3[C@H]3OC(C)(C)O[C@H]32)cc1,i,i,6.8%,36.7,i
O=C1OC2(c3ccc(O)cc3Oc3cc(O)ccc32)c2ccccc21,.,.,.,110.6*,i
CC(CC1c2ccccc2CCc2ccccc21)CN(C)C (stereo unspecified),.,.,.,-13.3,i
CCOc1ncc(F)c(=O)[nH]1,.,.,.,19.3,i
CCOC(=O)N1CCc2c(sc(NCc3sccc3C)c2C(=O)Nc2ccccc2OCC)C1,i,i,1.3%,62.6*,i
Cc1ccc(NC(=O)CSc2nc3ccc(NC(=O)CCc4ccccc4)cc3s2)cc1,i,i,7.6%,65.9*,i
Cc1cc(C)cc(NS(=O)(=O)c2ccc3[nH]cc(C(=O)NC4CCCCC4)c(=O)c3c2)c1,i,i,-0.1%,109.8*,i
COc1cc(S(=O)(=O)NCCc2c(C)[nH]c3ccccc23)c(C)cc1C,i,i,4.6%,78.3*,i
COc1cc(Cl)c(NS(=O)(=O)c2ccc(-c3coc(C)n3)cc2)c(OC)c1,i,i,2.3%,82.6*,i
C=C1C(=C/C=C2\CCC[C@]3(C)[C@@H]([C@H](C)/C=C/[C@@H](O)C4CC4)CC[C@@H]23)C[C@@H](O)C[C@@H]1O,.,.,.,106.8*,i
Cc1ccc(-c2csc(=Nc3ccccc3)n2Cc2ccc3c(c2)OCO3)cc1,i,i,2.8%,32.6,i
CCOc1ccc(NC(=O)CC2Nc3cccc4cccc(c34)NC2=O)cc1 (stereo unspecified),?,i,2.5%,83.1*,i
Cc1ccc(C(=O)c2oc3ccccc3c2NC(=O)c2nc(S(C)(=O)=O)ncc2Cl)cc1F,i,i,-9.5%,74.6*,i
Nc1c(C(=O)Nc2ccc(C(F)(F)F)cc2)sc2nc(-c3cccs3)ccc12,i,i,0.0%,70.8*,i
COc1cccc(NS(=O)(=O)c2ccc3c(c2)N(C)C(=O)CC(=O)N3C)c1,i,i,2.8%,1.5,i
Cc1cccc(C(=O)Nc2ccc(-c3nc4ccccc4s3)cc2Cl)c1,i,i,1.9%,91.5*,i
CCc1ccc(NC(=O)Cn2c(=O)c(CNc3ccccc3)cc3cc(OC)c(OC)cc32)cc1,i,i,8.1%,-46.0,i
CCc1ccc(Sc2cc(C(=O)NCCCN3CCC(C)CC3)c3ccccc3n2)cc1,i,i,-0.8%,89.4*,i
SMILES,B2AR arrestin ag,TSG101-PTAP inh,GALK inh,GPR32 ag,GALC G270D act
CCOC(=O)c1cccc(NC(=O)c2ccc3c(c2)nnn3CC)c1,i,i,0.6%,61.4*,i
CN1CCN(C(=O)Cn2c(-c3cccs3)cc3ccccc32)CC1,i,i,0.3%,-1.7,i
Cc1oc(-c2ccc(C(=O)NCCC(C)C)cc2)nc1CN1CCc2ccccc21,i,i,0.9%,-0.7,i
COc1ccc(-c2csc(=Nc3ccccc3)n2CCO)cc1F,i,i,8.4%,96.3*,i
Cc1ccccc1Cn1nc(C)c(NC(=O)c2cc(CC(C)C)on2)c1C,i,i,3.7%,63.8*,.
Cc1ccc(-c2ccccc2C#N)cc1,.,.,.,-44.3,i
Cc1ccc(SCCNC(=O)CN(c2cccc(C)c2C)S(C)(=O)=O)cc1,i,i,0.0%,75.8*,i
COc1cc(Cl)c(NC(=O)CN(C)S(=O)(=O)c2ccc3c(c2)CCCC(=O)N3)c(OC)c1,i,i,-2.1%,66.9*,i
CNC[C@H](O)[C@@H](O)[C@H](O)[C@H](O)CO,.,.,.,-6.6,i
O=C(CCN1CCN(CCO)CC1)N1c2ccccc2Sc2ccc(C(F)(F)F)cc21,.,.,.,-5.5,i
COc1ccc(CCNc2nc(SCc3ccccc3Cl)nc3ccccc23)cc1OC,i,i,0.2%,-19.5,i
O=C(COc1ccccc1F)Nc1ccc2nc(SCCOc3ccccc3)sc2c1,i,i,0.0%,98.9*,i
C#C[C@]1(O)CC[C@H]2[C@@H]3CCC4=Cc5oncc5C[C@]4(C)[C@H]3CC[C@@]21C,.,.,.,33.3,i
C[C@@H]1C[C@H]2[C@@H]3CCC4=CC(=O)C=C[C@]4(C)[C@@]3(F)[C@@H](O)C[C@]2(C)[C@@]1(O)C(=O)COC(=O)c1ccncc1,.,.,.,10.6,i
COCCn1ccc2c(OCC(=O)Nc3cccc(OC)c3)cccc2c1=O,i,i,-2.1%,72.7*,i
CC1(C)O[C@@H]2C[C@H]3[C@@H]4CCC5=CC(=O)C=C[C@]5(C)[C@@H]4[C@@H](O)C[C@]3(C)[C@]2(C(=O)CO)O1,.,.,.,6.4,i
COc1cc2ncnc(Nc3ccc(F)c(Cl)c3)c2cc1OCCCN1CCOCC1,.,.,.,77.3*,i
[O-][n+]1cccc(/C(Cl)=N/OC[C@@H](O)CN2CCCCC2)c1,.,.,.,8.0,i
COc1ccccc1-c1nc(SCC(=O)c2ccc(Cl)cc2)n[nH]1,i,i,0.0%,?,i
CCCCCCCCCCCCOCCOCCOCCOCCOCCOCCOCCOCCOCCO,.,.,.,99.0*,i

# Screening data: PubChem, National Center for Advancing Translational Sciences (NCATS)
